# According to PubChem BioAssay (NCATS):
# Several values for one entry are separate records, joined by “and”; a condition that tells them apart may be missing. Equal values may be shown once. Inconclusive results are not listed. Activity calls are given as the source filed them. The call rests on the fitted dose curve; in most records, active means well fitted cell-killing curve with a large enough effect; inconclusive means small, poorly fitted or top-dose-only effect; inactive means flat fitted curve, though single readings scatter.
# Assay: qHTS assay to identify small molecule inhibitors of chordoma cells - UCH-2 (AID 1259356)
# Conditions: UCH-2 chordoma viability, CellTiter-Glo ATP luminescence, 48 h; series mostly up to 46.1 µM; activity change, negative = inhibition: at the top concentration
# Source text: NIH Chemical Genomics Center [NCGC]
# Chordoma is a rare and slow growing tumor that can occur anywhere along the spine, from the base of the skull to the tailbone. Current treatment options for chordoma is surgery and radiation therapy for those who are not candidates for surgery. But chordomas tend to return in the same location or surrounding areas of the original tumor after surgery and/or radiation. Chemotherapy can slow down the progression of the tumor. As chordoma is slow growing, the general cytotoxic agents that kill fast growing cells are ineffective, and some patients have been reported to respond to molecularly targeted drugs.
# NCATS Pharmaceutical Collection (NPC) containing approximately 3000 clinically approved and investigational drugs were used to screen at 15 concentrations in a chordoma cell lines, UCH-2, to identify small molecule compounds that can inhibit chordoma cell growth.
# NCGC Assay Protocol Summary:
# Human chordoma cell line UCH-2 was dispensed at 800 per well in 4uL of culture medium into white solid bottom 1536-well plates (Corning Life Sciences, Corning, NY) using a Multidrop Combi (Thermo Scientific, Waltham, MA) dispenser. The assay plates were incubated at 37 C and 5% CO2 for an overnight, and then 23nL of compounds dissolved in DMSO and positive control were transferred using a Pintool station (Wako, San Diego, CA). Compound treatment was followed by the addition of 1uL of the combination compounds (1uM Auranofin, 500nM each of Camptothecin, Doxorubicin, Rubitecan, and Topotecan) and assay medium to each well of the assay plates using Flying Reagent Dispenser (FRD, Aurora Discovery, San Diego, CA). The assay plates were incubated at 37 C and 5% CO2 for 48hr. Then 5uL of CellTiter-Glo reagent (Promega Corporation, Madison, WI) was added to each well of the assay plates using FRD. After 30min incubation at room temperature, the luminescence signal was quantified using a ViewLux plate reader (PerkinElmer, Shelton, CT).
# On the % scale 0 is the no-effect control and ±100 the full control effect; potency means the concentration at half of the fitted maximal effect.
Structure (SMILES),"activity change, negative = inhibition",Potency
Cn1c(CCCC(=O)O)nc2cc(N(CCCl)CCCl)ccc21,-15.9% (inactive),–
C[C@@H]1O[C@@H](O[C@H]2C[C@@H](O)[C@]3(CO)[C@H]4[C@H](O)C[C@]5(C)[C@@H](C6=CC(=O)OC6)CC[C@]5(O)[C@@H]4CC[C@]3(O)C2)[C@H](O)[C@H](O)[C@H]1O,–,65.1 nM (active) and 51.7 nM (active)
C[C@H]1O[C@@H](O[C@H]2[C@@H](O)C[C@H](O[C@H]3[C@@H](O)C[C@H](O[C@H]4CC[C@@]5(C)[C@H](CC[C@@H]6[C@@H]5CC[C@]5(C)[C@@H](C7=CC(=O)OC7)CC[C@]65O)C4)O[C@@H]3C)O[C@@H]2C)C[C@H](O)[C@@H]1O,–,46.1 nM (active)
N#CC(C#N)=Cc1ccc(O)c(O)c1,8.9% (inactive),–
CN1C(=S)CN=C(c2ccccc2)c2cc(Cl)ccc21,0.466% (inactive),–
CCOC(=O)C1(c2ccccc2)CCN(CCC(C#N)(c2ccccc2)c2ccccc2)CC1,4.44% (inactive),–
O=C1NCN(c2ccccc2)C12CCN(CC1COc3ccccc3O1)CC2 (stereo not given),0.783% (inactive),–
C=C(C)[C@H]1Cc2c(ccc3c2O[C@@H]2COc4cc(OC)c(OC)cc4[C@@H]2C3=O)O1,1.75% (inactive),–
O=C(O)c1ccc2[nH]cc(CCCCN3CC=C(c4ccccc4)CC3)c2c1,-0.332% (inactive),–
Cc1ccc(S(=O)(=O)N[C@@H](CCCCN)C(=O)CCl)cc1,2.29% (inactive),–
CNCC(O)c1ccc(O)cc1 (stereo not given),5.94% [at 20.6 µM] (inactive),–
Nc1ccncc1,-12.2% (inactive),–
CC1NCCOC1c1ccccc1 (stereo not given),-0.762% (inactive),–
C=C1CC[C@@]2(O)[C@H]3Cc4ccc(O)c5c4[C@@]2(CCN3CC2CC2)[C@H]1O5,-1.82% (inactive),–
Cc1cccc(C)c1NC1=NCCCS1,2.42% (inactive),–
CCCC1CCCCN1 (stereo not given),0.457% (inactive),–
COc1ccccc1N1CCNCC1,6.51% (inactive),–
CCCN1CCC[C@@H]2Cc3nc(N)ncc3C[C@H]21,6.18% (inactive),–
O=c1oc2ccccc2c(O)c1C(CC(O)c1ccc(-c2ccc(Br)cc2)cc1)c1ccccc1 (stereo not given),-3.26% (inactive),–
c1ccc2c(c1)Nc1ccccc1S2,9.91% (inactive),–

Structure (SMILES),"activity change, negative = inhibition",Potency
CN(C)CCc1ccc(O)cc1,10.3% (inactive),–
COc1ccc2c(c1OC)CN1CCc3cc4c(cc3C1C2)OCO4 (stereo not given),2.11% [at 20.6 µM] (inactive),–
CCOP(=S)(OCC)Oc1cc(C)nc(C(C)C)n1,-2.24% (inactive),–
CC1OC(C)OC(C)O1 (stereo not given),–,inactive
NP(N)(=O)NC(=O)c1ccc(F)cc1,-10.3% (inactive),–
CC(C)(C)CC(C)(C)c1ccc(O)cc1,0.52% (inactive),–
CC(C)NCC(O)c1ccccc1Cl (stereo not given),8.51% (inactive),–
C=C1C[C@@H]2[C@H](CC[C@]3(C)C(=O)CC[C@@H]23)[C@@]2(C)C=CC(=O)C=C12,12.1% (inactive),–
c1ccc(C2CC2)c(OCC2=NCCN2)c1,-15.6% (inactive),–
CCCN1CCC[C@@H]2Cc3[nH]ncc3C[C@H]21,3.1% (inactive),–
CC(=O)[C@H]1CC[C@H]2[C@@H]3CC[C@H]4C[C@](C)(O)CC[C@]4(C)[C@H]3CC[C@]12C,0.0028% (inactive),–
CN1C[C@H](CNC(=O)OCc2ccccc2)C[C@@H]2c3cccc4c3c(cn4C)C[C@H]21,5.8% (inactive),–
Cc1ccc2c(c1)C1CN(C)CCC1N2 (stereo not given),-1.69% (inactive),–
C=CCN1CC[C@]23c4c5ccc(O)c4O[C@H]2C(=O)CC[C@@]3(O)[C@H]1C5,–,inactive
C#CCOC(C(=O)OCCN(C)C)(c1ccccc1)c1ccccc1,0.119% (inactive),–
Cc1ncc(CNC(=O)N(CCCl)N=O)c(N)n1,2.62% (inactive),–
CC(=O)Nc1cc([As](=O)(O)O)ccc1O,-15.7% (inactive),–
Oc1ccccc1-c1ccccc1,8.12% (inactive),–
CC[N+](CC)(CC)CC,7.05% (inactive),–
Cc1ccc(-c2nc3ccc(C)cn3c2CC(=O)N(C)C)cc1,11.2% (inactive),–
